Laboratory results taken from PubChem BioAssay AID1159580 (chemical genetic matrix, 2015).
Among all 5,500 compounds or so, about 2,000 (36%) were called active. About 18% were inconclusive and are not listed. No stated cut-off is given here; in the data, active means normalized growth mostly below about 0.91 (no sharp cut-off); inconclusive means no clear call, values can overlap the other calls; inactive means mostly above about 0.92. This is one part of the list.

Test: chemical genetic growth profiling, strain panel (AID 1159580);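 further: tested at 20 µM; growth read once vehicle control cultures reached saturation at 30 °C; 1 = growth at the plate median or of vehicle wells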
Details: growth OD

Measured: normalized growth

C=C[C@H]1CN2CC[C@H]1C[C@H]2[C@H](O)c1ccnc2ccccc12
inactive: S. cerevisiae deletion strains, locus YJR075W, strain HOC1, stronger effect = lower value 1.02 | S. cerevisiae deletion strains, locus YKL009W, strain mrt4, stronger effect = lower value 1.01 | S. cerevisiae deletion strains, locus YKL068W, stronger effect = lower value 0.982 | S. cerevisiae deletion strains, locus YKL085W, strain MDH1 (second series), stronger effect = lower value 0.991 | S. cerevisiae deletion strains, locus YKL085W, strain MDH1, stronger effect = lower value 0.991 | S. cerevisiae deletion strains, locus YKL160W, strain elf1, stronger effect = lower value 0.989 | S. cerevisiae deletion strains, locus YKL190W, strain CNB1, stronger effect = lower value 0.986 | S. cerevisiae deletion strains, locus YKR001C, strain vps1, stronger effect = lower value 0.967 | S. cerevisiae deletion strains, locus YKR026C, strain gcn3, stronger effect = lower value 1 | S. cerevisiae deletion strains, locus YKR091W, strain srl3, stronger effect = lower value 1 | S. cerevisiae deletion strains, locus YLL001W, strain dnm1, stronger effect = lower value 0.972 | S. cerevisiae deletion strains, locus YLL026W, stronger effect = lower value 0.994 | S. cerevisiae deletion strains, locus YLL041C, strain sdh2, stronger effect = lower value 1 | S. cerevisiae deletion strains, locus YLR027C, strain aat2, stronger effect = lower value 1 | S. cerevisiae deletion strains, locus YLR039C, strain RIC1, stronger effect = lower value 0.99 | S. cerevisiae deletion strains, locus YLR058C, strain SHM2, stronger effect = lower value 1 | S. cerevisiae deletion strains, locus YLR102C, strain apc9, stronger effect = lower value 0.976 | S. cerevisiae deletion strains, locus YLR113W, strain HOG1, stronger effect = lower value 0.941 | S. cerevisiae deletion strains, locus YLR221C, strain rsa3, stronger effect = lower value 0.989 | S. cerevisiae deletion strains, locus YLR258W, strain gsy2, stronger effect = lower value 1.01 | S. cerevisiae deletion strains, locus YLR262C, strain YPT6 (second series), stronger effect = lower value 0.975 | S. cerevisiae deletion strains, locus YLR262C, strain YPT6, stronger effect = lower value 0.966 | S. cerevisiae deletion strains, locus YLR268W, strain sec22, stronger effect = lower value 0.981 | S. cerevisiae deletion strains, locus YLR320W, strain mms22, stronger effect = lower value 0.999 | S. cerevisiae deletion strains, locus YLR330W, strain CHS5, stronger effect = lower value 1 | S. cerevisiae deletion strains, locus YLR342W, strain FKS1 (second series), stronger effect = lower value 0.995 | S. cerevisiae deletion strains, locus YLR342W, strain FKS1, stronger effect = lower value 0.985 | S. cerevisiae deletion strains, locus YLR357W, strain rsc2, stronger effect = lower value 0.986 | S. cerevisiae deletion strains, locus YLR370C, strain arc18, stronger effect = lower value 0.995 | S. cerevisiae deletion strains, locus YLR371W, strain rom2, stronger effect = lower value 0.967 | S. cerevisiae deletion strains, locus YLR384C, strain iki3, stronger effect = lower value 0.988 | S. cerevisiae deletion strains, locus YLR418C, strain cdc73, stronger effect = lower value 1.03 | S. cerevisiae deletion strains, locus YML016C, strain PPZ1, stronger effect = lower value 1.01 | S. cerevisiae deletion strains, locus YML032C, strain rad52, stronger effect = lower value 0.97 | S. cerevisiae deletion strains, locus YML120C, strain ndi1, stronger effect = lower value 0.992 | S. cerevisiae deletion strains, locus YML124C, strain tub3, stronger effect = lower value 0.975 | S. cerevisiae deletion strains, locus YMR058W, strain fet3, stronger effect = lower value 0.983 | S. cerevisiae deletion strains, locus YMR078C, strain ctf18, stronger effect = lower value 0.965 | S. cerevisiae deletion strains, locus YMR125W, strain sto1, stronger effect = lower value 1 | S. cerevisiae deletion strains, locus YMR129W, stronger effect = lower value 1 | S. cerevisiae deletion strains, locus YMR205C, strain PFK2, stronger effect = lower value 1 | S. cerevisiae deletion strains, locus YMR223W, strain ubp8, stronger effect = lower value 0.978 | S. cerevisiae deletion strains, locus YMR231W, strain pep5, stronger effect = lower value 0.995 | S. cerevisiae deletion strains, locus YMR263W, strain SAP30, stronger effect = lower value 0.987 | S. cerevisiae deletion strains, locus YMR307W, strain GAS1, stronger effect = lower value 0.986 | S. cerevisiae deletion strains, locus YNL067W, strain RPL9B, stronger effect = lower value 1.01 | S. cerevisiae deletion strains, locus YNL071W, strain lat1, stronger effect = lower value 1 | S. cerevisiae deletion strains, locus YNL128W, strain TEP1, stronger effect = lower value 1.03 | S. cerevisiae deletion strains, locus YNL153C, strain GIM3, stronger effect = lower value 1.01 | S. cerevisiae deletion strains, locus YNL183C, strain NPR1, stronger effect = lower value 0.927 | S. cerevisiae deletion strains, locus YNL209W, strain ssb2, stronger effect = lower value 1.01 | S. cerevisiae deletion strains, locus YNL233W, strain BNI4, stronger effect = lower value 0.999 | S. cerevisiae deletion strains, locus YNL248C, strain rpa49, stronger effect = lower value 1.02 | S. cerevisiae deletion strains, locus YNL250W, strain rad50, stronger effect = lower value 0.989 | S. cerevisiae deletion strains, locus YNL271C, strain bni1, stronger effect = lower value 0.993 | S. cerevisiae deletion strains, locus YNL298W, strain CLA4, stronger effect = lower value 0.98 | S. cerevisiae deletion strains, locus YNL307C, strain MCK1, stronger effect = lower value 0.981 | S. cerevisiae deletion strains, locus YNL322C, strain KRE1 (second series), stronger effect = lower value 0.99 | S. cerevisiae deletion strains, locus YNL322C, strain KRE1, stronger effect = lower value 1 | S. cerevisiae deletion strains, locus YNR049C, strain mso1, stronger effect = lower value 1 | S. cerevisiae deletion strains, locus YNR052C, strain pop2, stronger effect = lower value 0.959 | S. cerevisiae deletion strains, locus YOL006C, strain TOP1, stronger effect = lower value 1.07 | S. cerevisiae deletion strains, locus YOL012C, strain htz1 0.823 | S. cerevisiae deletion strains, locus YOL147C, strain pex11, stronger effect = lower value 0.971 | S. cerevisiae deletion strains, locus YOR001W, strain rrp6, stronger effect = lower value 0.978 | S. cerevisiae deletion strains, locus YOR061W, strain CKA2, stronger effect = lower value 1.01 | S. cerevisiae deletion strains, locus YOR069W, strain VPS5, stronger effect = lower value 1.01 | S. cerevisiae deletion strains, locus YOR070C, strain gyp1, stronger effect = lower value 1 | S. cerevisiae deletion strains, locus YOR080W, strain dia2, stronger effect = lower value 0.99 | S. cerevisiae deletion strains, locus YOR083W, strain WHI5, stronger effect = lower value 0.948 | S. cerevisiae deletion strains, locus YOR106W, strain vam3, stronger effect = lower value 0.994 | S. cerevisiae deletion strains, locus YOR136W, strain idh2, stronger effect = lower value 0.973 | S. cerevisiae deletion strains, locus YOR144C, strain elg1, stronger effect = lower value 0.972 | S. cerevisiae deletion strains, locus YOR184W, strain ser1, stronger effect = lower value 0.977 | S. cerevisiae deletion strains, locus YOR231W, strain MKK1, stronger effect = lower value 0.972 | S. cerevisiae deletion strains, locus YOR265W, strain rbl2, stronger effect = lower value 0.994 | S. cerevisiae deletion strains, locus YOR270C, strain vph1, stronger effect = lower value 1.02 | S. cerevisiae deletion strains, locus YOR290C, strain snf2, stronger effect = lower value 0.996 | S. cerevisiae deletion strains, locus YOR316C, strain cot1, stronger effect = lower value 0.984 | S. cerevisiae deletion strains, locus YPL051W, strain arl3, stronger effect = lower value 1 | S. cerevisiae deletion strains, locus YPL055C, strain LGE1, stronger effect = lower value 1.01 | S. cerevisiae deletion strains, locus YPL078C, strain atp4, stronger effect = lower value 0.99 | S. cerevisiae deletion strains, locus YPL106C, strain sse1, stronger effect = lower value 0.994 | S. cerevisiae deletion strains, locus YPL240C, strain hsp82, stronger effect = lower value 1.01 | S. cerevisiae deletion strains, locus YPL241C, strain CIN2, stronger effect = lower value 0.992 | S. cerevisiae deletion strains, locus YPL256C, strain CLN2, stronger effect = lower value 0.97 | S. cerevisiae deletion strains, locus YPR119W, strain clb2, stronger effect = lower value 0.98 | S. cerevisiae deletion strains, locus YPR141C, strain kar3, stronger effect = lower value 0.983 | S. cerevisiae deletion strains, locus YPR163C, strain tif3, stronger effect = lower value 0.977 | S. cerevisiae deletion strains, locus YPR167C, strain met16, stronger effect = lower value 0.989 | S. cerevisiae deletion strains, strain wtn01, stronger effect = lower value 0.976 | S. cerevisiae strains, strain wild type, stronger effect = lower value 1
